According to the antibiotic and cytotoxicity screens of Wong et al. (2023):
Among all 39,000 compounds or so, about 1,500 (3.8%) were called active. The sample as a whole holds a higher share of actives than the screen did.

What follows are compounds tested on HSkMC (human skeletal muscle cells) (assay: cytotoxicity call (relative viability < 0.9)). Details: 10 µM.
With C[C@@H]1CCCCO[C@H](CN(C)C(=O)Nc2ccc(F)cc2)[C@@H](C)CN([C@@H](C)CO)C(=O)c2cc(NC(=O)CCC(F)(F)F)ccc2O1 the cytotoxicity call was “inactive”.
With C[C@@H]1CN([C@H](C)CO)C(=O)c2cccc(NC(=O)Nc3ccc(C(F)(F)F)cc3)c2O[C@@H]1CN(C)S(=O)(=O)c1ccc(Cl)cc1 the cytotoxicity call was “inactive”.
With Cc1ccc(S(=O)(=O)Nc2ccc3c(c2)C(=O)N([C@H](C)CO)C[C@@H](C)[C@H](CN(C)Cc2ccccc2)OCCCC[C@@H](C)O3)cc1 the cytotoxicity call was “inactive”.
For C[C@@H]1CN([C@@H](C)CO)C(=O)c2cccc(NS(=O)(=O)c3cn(C)cn3)c2O[C@H]1CN(C)C(=O)Nc1ccccc1, the cytotoxicity call was “inactive”.
With CC(C)(N)c1ccccc1Br the cytotoxicity call was “inactive”.
C[C@@H]1CCCCO[C@H](CN(C)Cc2ccncc2)[C@@H](C)CN([C@H](C)CO)C(=O)c2cc(NC(=O)NC3CCCCC3)ccc2O1 was tested, and the cytotoxicity call was “inactive”.
For COc1ccc(NC(=O)N(C)C[C@H]2OCc3cnnn3CCCC(=O)N([C@H](C)CO)C[C@@H]2C)c(OC)c1, the cytotoxicity call was “inactive”.
With C[C@@H]1CN([C@H](C)CO)C(=O)Cc2cc(NS(=O)(=O)c3ccc(Cl)cc3)ccc2O[C@@H]1CN(C)Cc1ccc(Oc2ccccc2)cc1 the cytotoxicity call was “active”.
For C[C@H](CO)N1C[C@H](C)[C@H](CN(C)Cc2ccc(Cl)c(Cl)c2)OCc2ccccc2-c2c(n(C)c3ccccc23)C1=O, the cytotoxicity call was “inactive”.
With COc1ccccc1C#Cc1cnc2c(c1)C(=O)N([C@@H](C)CO)C[C@@H](C)[C@H](CN(C)S(=O)(=O)c1cn(C)cn1)O2 the cytotoxicity call was “inactive”.
COCC(=O)N1CC[C@]2(CC1)CN([C@@H](CO)c1c2c2ccc(cc2n1C)OC)C(=O)CN1CCOCC1 was tested, and the cytotoxicity call was “inactive”.
For C[C@H](CO)N1C[C@H](C)[C@H](CN(C)Cc2ccc(Oc3ccccc3)cc2)Oc2ccc(NC(=O)Nc3ccc(F)cc3)cc2CC1=O, the cytotoxicity call was “inactive”.
C[C@@H]1CN([C@H](C)CO)C(=O)Cc2cc(NS(C)(=O)=O)ccc2O[C@@H]1CN(C)C(=O)Nc1ccc(F)cc1 was tested, and the cytotoxicity call was “inactive”.
In the case of C[C@H](CO)N1C[C@H](C)[C@@H](CN(C)Cc2ccc(-c3ccccc3)cc2)Oc2ccc(NC(=O)Nc3ccc(F)cc3)cc2CC1=O, the cytotoxicity call was “inactive”.
In the case of COc1cc(CO)c(CC(=O)NN)cc1OC, the cytotoxicity call was “inactive”.
For Cc1ccc(S(=O)(=O)N(C)C[C@H]2Oc3ncc(C#CCC(C)C)cc3C(=O)N([C@@H](C)CO)C[C@H]2C)cc1, the cytotoxicity call was “inactive”.
For C[C@H](CO)N1C[C@H](C)[C@H](CN(C)C(=O)C2CCCCC2)OCCCC[C@H](C)Oc2ccc(NS(=O)(=O)c3ccc(Cl)cc3)cc2C1=O, the cytotoxicity call was “inactive”.
In the case of CNc1nc(OCC#N)nc(N2CCCCC2)n1, the cytotoxicity call was “inactive”.
With C[C@H](CO)N1C[C@H](C)[C@@H](CN(C)S(=O)(=O)c2ccc(F)cc2)Oc2ccc(NC(=O)Nc3ccc(C(F)(F)F)cc3)cc2C1=O the cytotoxicity call was “inactive”.
With C=C(NC(=O)C(=C)NC(=O)c1csc(C2=NC3c4csc(n4)C4NC(=O)c5csc(n5)C(C(C)(O)C(C)O)NC(=O)C5CSC(=N5)C(=CC)NC(=O)C(C(C)O)NC(=O)c5csc(n5)C3(CC2)NC(=O)C(C)NC(=O)C(=C)NC(=O)C(C)NC(=O)C(C(C)CC)NC2C=Cc3c(C(C)O)cc(nc3C2O)C(=O)OC4C)n1)C(N)=O (centres undefined) the cytotoxicity call was “inactive”.
In the case of C[C@@H]1CN([C@@H](C)CO)S(=O)(=O)c2ccc(C#CCN(C)C)cc2O[C@@H]1CN(C)Cc1ccc2c(c1)OCO2, the cytotoxicity call was “inactive”.
With COCOc1ccc2cc(Br)ccc2c1-c1c(OCOC)ccc2cc(Br)ccc12 the cytotoxicity call was “active”.
C[C@@H]1CN([C@H](C)CO)C(=O)c2cc(Br)cnc2O[C@H]1CN(C)S(=O)(=O)c1ccc(F)cc1 was tested, and the cytotoxicity call was “inactive”.
For C[C@H]1CCCCO[C@@H](CN(C)Cc2ccccc2)[C@@H](C)CN([C@@H](C)CO)C(=O)c2cc(NC(=O)Nc3cccc4ccccc34)ccc2O1, the cytotoxicity call was “active”.
In the case of O=C(N[C@@H](c1ccccc1)c1ccc2ccccc2n1)C1CCN(CCOc2ccc(Cl)cc2)CC1, the cytotoxicity call was “inactive”.
C[C@@H]1CCCCO[C@@H](CN(C)Cc2ccc(Cl)c(Cl)c2)[C@@H](C)CN([C@H](C)CO)C(=O)c2cc(NS(=O)(=O)c3ccc(F)cc3)ccc2O1 was tested, and the cytotoxicity call was “inactive”.
In the case of CCS(=O)(=O)Nc1ccc2c(c1)C(=O)N(C)[C@H]1CC[C@@H](CC(=O)NCCCN3CCOCC3)O[C@H]1CO2, the cytotoxicity call was “inactive”.
With COc1ccc(S(=O)(=O)Nc2ccc3c(c2)CC(=O)N([C@@H](C)CO)C[C@H](C)[C@@H](CN(C)Cc2ccc(Oc4ccccc4)cc2)O3)cc1 the cytotoxicity call was “active”.
In the case of Cc1noc(C)c1S(=O)(=O)N(C)C[C@@H]1Oc2ccc(NC(=O)C3CC3)cc2CC(=O)N([C@@H](C)CO)C[C@H]1C, the cytotoxicity call was “inactive”.
For C/C=C/c1cccc(-c2nc(C(=O)NCc3ccccc3)cc3c2[C@H](CCO)N([S@@](=O)C(C)(C)C)C3)c1, the cytotoxicity call was “inactive”.
CCCNc1ncnc(N)c1[N+](=O)[O-] was tested, and the cytotoxicity call was “inactive”.
For C[C@H]1CN([C@@H](C)CO)C(=O)c2cc(NS(=O)(=O)c3cn(C)cn3)ccc2O[C@H]1CN(C)C(=O)Nc1ccccc1, the cytotoxicity call was “inactive”.
For COc1cc2c(cc1O)CCN[C@]21CS[C@@H]2c3c(OC(C)=O)c(C)c4c(c3[C@H](COC1=O)N1[C@@H]2[C@H]2c3c(cc(C)c(OC)c3O)C[C@@H]([C@@H]1O)N2C)OCO4, the cytotoxicity call was “active”.
With CCS(=O)(=O)Nc1ccc2c(c1)/C(=C(/Nc1ccc(CN3CCCCC3)cc1)c1ccccc1)C(=O)N2 the cytotoxicity call was “active”.
CC(C)(Sc1cc(C(C)(C)C)c(O)c(C(C)(C)C)c1)Sc1cc(C(C)(C)C)c(OC(=O)CCC(=O)O)c(C(C)(C)C)c1 was tested, and the cytotoxicity call was “active”.
CO[C@@H]1CN(C)C(=O)c2ccc(NS(=O)(=O)c3cn(C)cn3)cc2OC[C@H](C)N(Cc2cccc(F)c2)C[C@@H]1C was tested, and the cytotoxicity call was “inactive”.
C[C@H](CO)N1C[C@H](C)[C@@H](CN(C)S(=O)(=O)c2ccccc2)Oc2ncc(C#Cc3ccccc3F)cc2C1=O was tested, and the cytotoxicity call was “inactive”.
With Cc1ccc(-c2c[nH]c(=S)[nH]2)cc1 the cytotoxicity call was “inactive”.
CCCCCCCCCCCCCCCC[N+](C)(C)Cc1ccccc1.[Cl-] was tested, and the cytotoxicity call was “active”.
With O=C(C[C@@H]1C=C[C@@H](NC(=O)c2cccc(F)c2)[C@@H](CO)O1)NCCN1CCCC1 the cytotoxicity call was “inactive”.
CC(C)=CCc1c2c(c3occ(-c4ccc(O)c(O)c4)c(=O)c3c1O)C=CC(C)(C)O2 was tested, and the cytotoxicity call was “active”.
With CN1C2CCC1CC(OC(c1ccccc1)c1ccccc1)C2.CS(=O)(=O)O (centres undefined) the cytotoxicity call was “inactive”.
For C[C@@H]1CCCCO[C@@H](CN(C)Cc2ccccc2)[C@H](C)CN([C@@H](C)CO)C(=O)c2cc(NC(=O)Cc3ccccc3)ccc2O1, the cytotoxicity call was “inactive”.
For C[C@H]1CN([C@@H](C)CO)C(=O)c2cccc(NC(=O)Nc3ccc(F)cc3)c2O[C@@H]1CN(C)Cc1ccc(C(F)(F)F)cc1, the cytotoxicity call was “active”.
For COCC#Cc1ccc2c(c1)O[C@@H](CN(C)C(=O)COC)[C@@H](C)CN([C@H](C)CO)S2(=O)=O, the cytotoxicity call was “inactive”.
In the case of CC(C)NC(=O)Nc1ccc2c(c1)C(=O)N([C@H](C)CO)C[C@@H](C)[C@@H](CN(C)Cc1ccc3c(c1)OCO3)O2, the cytotoxicity call was “inactive”.
C[C@@H]1CCCCO[C@@H](CN(C)Cc2ccc(C(F)(F)F)cc2)[C@H](C)CN([C@H](C)CO)C(=O)c2cc(NC(=O)Nc3ccccc3)ccc2O1 was tested, and the cytotoxicity call was “active”.
For C[C@@H]1CN([C@H](C)CO)C(=O)c2cc(NC(=O)Nc3ccc(C(F)(F)F)cc3)ccc2O[C@@H]1CN(C)Cc1ccc(Oc2ccccc2)cc1, the cytotoxicity call was “active”.
With Cc1ccc(S(=O)(=O)N(C)C[C@@H]2Oc3c(NC(=O)Nc4ccc(C(F)(F)F)cc4)cccc3C(=O)N([C@H](C)CO)C[C@H]2C)cc1 the cytotoxicity call was “inactive”.
In the case of Cn1c(N)c(C(=O)c2ccco2)c(=O)n(C)c1=O, the cytotoxicity call was “inactive”.
With C[C@H](CO)N1C[C@H](C)[C@H](CN(C)C(=O)NC2CCCCC2)OCCCC[C@H](C)Oc2ccc(NC(=O)Nc3ccc4c(c3)OCO4)cc2C1=O the cytotoxicity call was “inactive”.
With C[C@H](CO)N1C[C@H](C)[C@H](CN(C)S(=O)(=O)c2cn(C)cn2)Oc2ccc(NC(=O)Cc3ccccc3)cc2C1=O the cytotoxicity call was “inactive”.
In the case of C[C@H]1CN([C@@H](C)CO)C(=O)c2c(c3ccccc3n2C)-c2ccccc2CO[C@H]1CN(C)C(=O)Nc1cccc(Cl)c1Cl, the cytotoxicity call was “inactive”.
In the case of C[C@@H]1CN([C@H](C)CO)C(=O)c2cc(NC(=O)Nc3ccccc3)ccc2O[C@H]1CN(C)Cc1ccc(Cl)c(Cl)c1, the cytotoxicity call was “inactive”.
C[C@H](CO)N1C[C@H](C)[C@@H](CN(C)Cc2ccc(Oc3ccccc3)cc2)Oc2ccc(NS(=O)(=O)c3ccccc3)cc2CC1=O was tested, and the cytotoxicity call was “inactive”.
For C[C@@H]1CN([C@H](C)CO)S(=O)(=O)c2ccc(-c3ccncc3)cc2O[C@@H]1CN(C)S(=O)(=O)c1ccccc1F, the cytotoxicity call was “inactive”.
With C[C@H]1CCCCO[C@H](CN(C)Cc2ccc3c(c2)OCO3)[C@@H](C)CN([C@@H](C)CO)C(=O)c2cc(NC(=O)Nc3cccc4ccccc34)ccc2O1 the cytotoxicity call was “inactive”.
In the case of COc1ccc(CN(C)C[C@@H]2OCCCC[C@H](C)Oc3ccc(NC(=O)Nc4ccc(F)cc4)cc3C(=O)N([C@@H](C)CO)C[C@@H]2C)cc1, the cytotoxicity call was “inactive”.
With COc1cc(C(=O)O)ccc1NC(=O)[C@@H]1N[C@@H](CC(C)(C)C)[C@](C#N)(c2ccc(Cl)cc2F)[C@H]1c1cccc(Cl)c1F the cytotoxicity call was “active”.
For COc1ccc(S(=O)(=O)N(C)C[C@H]2Oc3c(NC(=O)Nc4c(C)noc4C)cccc3C(=O)N([C@@H](C)CO)C[C@@H]2C)cc1, the cytotoxicity call was “inactive”.
Cc1ccc(CSc2nnc(CCN)o2)cc1 was tested, and the cytotoxicity call was “inactive”.
With COc1ccc2c3c([nH]c2c1)[C@@H](CO)N(Cc1ccc(cc1)Cl)C[C@]13CN(CCc2ccccc2)C1 the cytotoxicity call was “active”.
With Cc1ccc(S(=O)(=O)N(C)C[C@H]2Oc3ccc(NC(=O)C4CC4)cc3CC(=O)N([C@@H](C)CO)C[C@H]2C)cc1 the cytotoxicity call was “inactive”.
Cc1ccc(S(=O)(=O)N(C)C[C@H]2Oc3ccc(NC(=O)Nc4cccc5ccccc45)cc3C(=O)N([C@H](C)CO)C[C@@H]2C)cc1 was tested, and the cytotoxicity call was “inactive”.
For C[C@H]1CN([C@@H](C)CO)C(=O)Cc2cc(NC(=O)C3CCCCC3)ccc2O[C@H]1CN(C)Cc1ccc(Cl)c(Cl)c1, the cytotoxicity call was “inactive”.
For Cc1noc(C)c1S(=O)(=O)N(C)C[C@H]1OCCCC[C@@H](C)Oc2ccc(NS(C)(=O)=O)cc2C(=O)N([C@@H](C)CO)C[C@@H]1C, the cytotoxicity call was “inactive”.
For C[C@@H]1CCCCO[C@@H](CN(C)Cc2ccc3c(c2)OCO3)[C@H](C)CN([C@H](C)CO)C(=O)c2cc(NC(=O)Nc3cccc4ccccc34)ccc2O1, the cytotoxicity call was “active”.
With C[C@@H]1CN([C@H](C)CO)C(=O)c2cccc(NC(=O)Nc3ccc(C(F)(F)F)cc3)c2O[C@@H]1CN(C)CC1CCCCC1 the cytotoxicity call was “active”.
With C[C@H](CO)N1C[C@H](C)[C@H](CN(C)Cc2ccc(Cl)c(Cl)c2)Oc2c(NC(=O)Nc3ccc(C(F)(F)F)cc3)cccc2C1=O the cytotoxicity call was “inactive”.
With Cc1noc(C)c1NC(=O)N(C)C[C@H]1OCCCC[C@@H](C)Oc2ccc(NC(=O)c3ccccc3)cc2C(=O)N([C@@H](C)CO)C[C@H]1C the cytotoxicity call was “inactive”.
With Cc1nc2c(=O)n(C)c(=O)n(C)c2nc1Cl the cytotoxicity call was “active”.
